From PubChem
Only some compounds are listed: those with a hit (about 1.4% of all), similar ones and a draw of the others.
MmCpn inh: inhibitors of Methanococcus maripaludis chaperonin TRiC (MmCpn); purified Mm-Cpn ATPase, ADP Transcreener TR-FRET; Potency, µM (titrated, usually from 76.9 µM), inactives show top-dose activity, negative = inhibition, actives largely listed as inhibitors; hit rate 0.031% among 330,000; AID 504842; also: potency is read from the fitted curve at half-maximal effect; % is scaled to controls: 0 for no effect and ±100 for the full control effect; nearly all actives have a fitted effect of over 80% in size
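Measured: ADP formation by purified Mm-CPN. Conditions: 25 nM protein, 10 uM ATP, Tris pH 7.4 with Mg2+, K+ and DTT, 37°C for 30 min. Detection: Transcreener HTRF after 30 min at room temperature.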
KCNH2 3.1 block: KCNH2 3.1 (human) potassium channel inhibition; U2OS KCNH2 3.1, thallium flux FluxOr; stronger effect = lower value; activity change, % (tested at about 1.8 µM); AID 720553; hit rate 0.95% among 340,000;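 active = maximum activity change below -70%; inconclusive = maximum activity change from -70% to -50%; inactive = maximum activity change above -50%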;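 also: thallium influx rate constant from kinetic fluorescence after stimulation buffer; % is scaled to controls: 0 for no effect and ±100 for the full control effect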
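Normalized rate constant (relative to positive and negative DMSO controls) derived from a 2 min kinetic fluorescence read after stimulation; U2OS cells expressing the 3.1 isoform via virus at 1.77 x 10^8 /mL.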
p53 reactivator: restores transcriptional activity of mutant p53. hit rate 0.063% among 320,000. Potency, µM (highest dose often 92.2 µM), for the others: at the highest dose activity change, positive = activation, usual class: activators. H1299 p53-A138V BP100-luciferase reporter, luminescence, 24 h; also: potency is read from the fitted curve at half-maximal effect; % of control where 0% means no effect; nearly all actives have a fitted effect of over 45% in size
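p53-null H1299 cells stably carrying temperature-sensitive p53-A138V and a BP100-luciferase reporter were pinned with compounds (4-point, 1:5 series) and held 24 hrs at 37 deg C. Luminescence was read 10 min after detection reagent.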
uPA generation: inhibitors of cell surface uPA generation | cell surface uPA generation assay, qHTS | Potency, µM (highest dose often 38.3 µM), without a hit: at the top dose activity change, negative = inhibition, most hits filed as inhibitors | hit rate 0.31% among 330,000 | AID 540303; active = well fitted inhibition curve with a large enough effect; inconclusive = small, poorly fitted or top-dose-only effect; inactive = no such curve, though single readings can be large or run the other way; tested in mouse RAW 264.7 cells; also: potency is read from the fitted curve at half-maximal effect; % is scaled to controls: 0 for no effect and ±100 for the full control effect; nearly all actives have a fitted effect of over 55% in size
ASM inhibitor: blocks human secretory acid sphingomyelinase | hit rate 0.006% among 340,000 | P17405 | Potency, µM (series often up to 57.5 µM), without a hit: top-dose activity change, negative = inhibition, actives largely listed as inhibitors | placental ASM, HMU-PC fluorogenic substrate, 60 min; also: potency is read from the fitted curve at half-maximal effect
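Fluorogenic HMU-PC substrate (9 uM final) is turned over by placental ASM in 60 min at 37 C after a 10 min compound preincubation. Reaction ended by alkaline stop (pH 10), with fluorescence read at 386/447 nm.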
KCNH2 WT inh: KCNH2 (human, wildtype) channel inhibition; hit rate 0.37% among 340,000; U2OS, BacMam KCNH2, thallium flux FluxOr; stronger effect = lower value; activity change, % at 1.84 µM; Q12809;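 active = maximum activity change below -70%; inconclusive = maximum activity change between -70% and -50%; inactive = maximum activity change above -50%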; also: % is scaled to controls: 0 for no effect and ±100 for the full control effect
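U2OS cells transduced with wild-type KCNH2 virus are loaded with FluxOr dye for 45 min, and thallium flux is measured in kinetic reads before and after stimulation buffer. Rate constants are normalized to DMSO controls.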
Active calls of the source: *; [ ] = another dose, or the depositor's remark. Unless noted, calls follow the shape of the dose curve; as a rule, active = well fitted curve in the direction sought with a large enough effect; inconclusive = small, poorly fitted or top-dose-only effect, or another doubt; inactive = no such curve, though single readings can be large; an effect the other way counts as inactive or inconclusive.

Screening Cc1ccc(C(=O)N2CCN(c3ccc(NC(=S)NC(=O)c4cccs4)cc3)CC2)cc1 returned MmCpn inh 2%, KCNH2 3.1 block -1, p53 reactivator -1%, uPA generation -4%, ASM inhibitor -3% and KCNH2 WT inh -33.
COCOCCn1cc(CN2CCS(=O)(=O)N(Cc3ccc(-c4ccc(Cl)cc4)cc3)C(CC(C)C)C2=O)nn1 (stereo not given) was read as KCNH2 3.1 block -12 and KCNH2 WT inh -6.
NC(=S)N=Nc1ccc(O)cc1 was read as KCNH2 3.1 block 3, uPA generation -3%, ASM inhibitor 1% and KCNH2 WT inh 2.
Screening CCOc1ccc(-c2csc(NC(=O)c3ccc(S(=O)(=O)N4CCc5ccccc5C4)cc3)n2)cc1 returned MmCpn inh inconclusive, KCNH2 3.1 block -41, p53 reactivator -1%, uPA generation 0%, ASM inhibitor 10% and KCNH2 WT inh -8.
For NN=C1c2ccccc2-c2ccc(N)cc21 the results were KCNH2 3.1 block -20, uPA generation 7%, ASM inhibitor -9% and KCNH2 WT inh -8.
For Cc1ccccc1NS(=O)(=O)c1ccc(C(=O)NCC2(N3CCOCC3)CCCCC2)cc1 the results were KCNH2 3.1 block -2, uPA generation 1%, ASM inhibitor 0% and KCNH2 WT inh 7.
Cc1ccc(-c2csc(NC(=O)c3cccc(S(=O)(=O)N4CCN(C)CC4)c3)n2)cc1 was read as MmCpn inh 0%, KCNH2 3.1 block -79*, p53 reactivator 4%, uPA generation 0%, ASM inhibitor -16% and KCNH2 WT inh -2.
`N#Cc1ccc(C23CC4(C2)[C@H](CN(P(=O)(c2ccccc2)c2ccccc2)[C@@H]4c2ccccc2)C3c2ccc(Cl)nc2)cc1` (stereo not given in full) gave MmCpn inh -1%, KCNH2 3.1 block -33, p53 reactivator 5%, uPA generation inconclusive, ASM inhibitor 10% and KCNH2 WT inh -12.
For CCN(CC(=O)Nc1ccc(OC)cc1)CC(=O)N1CC(=O)Nc2ccccc21 the results were MmCpn inh -1%, KCNH2 3.1 block 12, p53 reactivator -8%, uPA generation 6%, ASM inhibitor 0% and KCNH2 WT inh -15.
Screening O=C(/C=C/c1ccc(F)cc1)NNC(=O)CCN1CCN(Cc2ccccc2)CC1 returned MmCpn inh -1%, KCNH2 3.1 block -105*, p53 reactivator 15%, uPA generation -16%, ASM inhibitor 12% and KCNH2 WT inh 21.
Cc1ccc(CN2CCN(Cc3cc(=O)c4ccccc4[nH]3)CC2CCO)o1 (stereo not given) was read as MmCpn inh 0%, KCNH2 3.1 block -2, p53 reactivator -3%, uPA generation -12%, ASM inhibitor -2% and KCNH2 WT inh -118*.
CCOC(=O)n1cc(-c2cnc(CNC(=O)C(C)(c3ccccc3)c3ccccc3)o2)c2ccccc21 was read as MmCpn inh 1%, KCNH2 3.1 block -73*, p53 reactivator -1%, uPA generation 4%, ASM inhibitor -4% and KCNH2 WT inh -40.
CC(=O)c1ccc(N2CCN(c3ccc(C(F)(F)F)cn3)CC2)cc1 was read as MmCpn inh -9%, KCNH2 3.1 block -200*, p53 reactivator -14%, uPA generation -2%, ASM inhibitor -4% and KCNH2 WT inh -139*.
Screening Cc1ccc(N2C(=O)CC(n3nc(C)cc3C)C2=O)cc1 (stereo not given) returned MmCpn inh 0%, KCNH2 3.1 block -211*, p53 reactivator 2%, ASM inhibitor 1% and KCNH2 WT inh -6.
`COc1ccc(CN(C)CCCn2ccc(NC(=O)OCc3ccccc3)nc2=O)cc1OC` gave KCNH2 3.1 block -8 and KCNH2 WT inh 20.
For CCOc1cccc(-c2c(C(=O)N/N=C/c3ccc(Br)cc3)nnn2-c2nonc2N)c1 the results were MmCpn inh 0%, KCNH2 3.1 block -49, p53 reactivator -3%, uPA generation 11%, ASM inhibitor -13% and KCNH2 WT inh -10.
`O=C(Cc1ccc(Br)cc1)NCc1ccccc1` gave MmCpn inh -1%, KCNH2 3.1 block 1, p53 reactivator 14%, uPA generation -6%, ASM inhibitor 0% and KCNH2 WT inh -300*.
N#CC1(NC(=O)COC(=O)c2nccnc2N)CCCCC1 was read as MmCpn inh -6%, KCNH2 3.1 block 4, p53 reactivator -2%, uPA generation 10%, ASM inhibitor 487% and KCNH2 WT inh -202*.
O=S(=O)(NC1CCCCC1N1CCCCC1)c1ccccc1 (stereo not given) was read as MmCpn inh 1%, KCNH2 3.1 block 6, p53 reactivator -1%, uPA generation 6%, ASM inhibitor 0% and KCNH2 WT inh -2.
Screening NNC(=O)CN1C(CN2CCOCC2)=Nc2ccc(Br)cc2C1c1ccccc1 (stereo not given) returned MmCpn inh -3%, KCNH2 3.1 block -73*, p53 reactivator 0%, uPA generation -4%, ASM inhibitor 0% and KCNH2 WT inh -32.
`COCCCNC(=O)Cn1cnc(C(=O)Nc2ccc(C)c(C)c2)n1` gave MmCpn inh -4%, KCNH2 3.1 block 8, p53 reactivator 28%, uPA generation -28%, ASM inhibitor 0% and KCNH2 WT inh 10.
For Cc1ccccc1NC(=O)N1CCN(C/C=C/c2ccccc2)CC1 the results were MmCpn inh 3%, KCNH2 3.1 block -86*, p53 reactivator -1%, uPA generation 7%, ASM inhibitor -1% and KCNH2 WT inh 26.
`COC(=O)C1=C(C(=O)OC)[C@]2([C@@H]3CCCCN[C@@H](Cc4ccccc4)C(=O)N3Cc3ccccc3)C=C[C@H]1O2` gave KCNH2 3.1 block -2, uPA generation -2%, ASM inhibitor -8% and KCNH2 WT inh -17.
COc1ccccc1NC(=O)COC(=O)C1C2CC3OC(=O)C1C3C2 (stereo not given) was read as MmCpn inh 4%, KCNH2 3.1 block -6, p53 reactivator 9%, uPA generation -10%, ASM inhibitor 12% and KCNH2 WT inh 7.
`CCCNC(=O)c1ccc(N2CCC3(CC2)CC(c2ccccc2)=NO3)c(NC(=O)Cc2ccc(F)cc2)c1` gave MmCpn inh 1%, KCNH2 3.1 block -77*, uPA generation -15%, ASM inhibitor inconclusive and KCNH2 WT inh inconclusive.
For CC(C)CCN(C(=O)CCSc1ccc(F)cc1)c1c(N)n(Cc2ccccc2)c(=O)[nH]c1=O the results were MmCpn inh -9%, KCNH2 3.1 block 14, p53 reactivator -13%, uPA generation -2%, ASM inhibitor -3% and KCNH2 WT inh 4.
Screening Cc1cscc(C)c1=S returned KCNH2 3.1 block -7 and KCNH2 WT inh 2.
Screening CC(C)C[C@H](NC(=O)c1nc[nH]c1C(=O)N1CCNCC1)C(=O)OCc1ccccc1 returned MmCpn inh -2%, KCNH2 3.1 block -5, p53 reactivator -8%, uPA generation 9%, ASM inhibitor 4% and KCNH2 WT inh -12.
